According to PubChem BioAssay AID1445 (SRMLSC, 2008):
The campaign covered roughly 220,000 compounds. About 910 (0.41%) were called active.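 Rule for the calls: active = primary inhibition above the hit cutoff, then over 50% inhibition at one or more dose response concentrations (cut at about 23% in these data, passing the limit was not always enough); inconclusive = conflicting primary data, or primary hits not chosen for dose response; inactive = low primary inhibition, or under 50% at every dose.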 The list comes from a sample in which actives are over-represented; it also holds similar structures and randomly drawn compounds. Results with a measured potency or affinity are listed apart.

Target: Aminopeptidase N (Plasmodium falciparum (isolate 3D7)) (UniProt O96935)
Assay: P. falciparum M1AAP inhibitors, biochemical, fluorogenic H-Leu-NHMec substrate, 1536-well (AID 1445);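 note: plate controls were DMSO full reaction for no effect and no enzyme background for full effect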
Details: recombinant M1AAP, H-Leu-NHMec fluorogenic kinetic assay; at 30 µM, stronger effect = higher value unless noted

Sequence of Aminopeptidase N (Plasmodium falciparum (isolate 3D7)) (O96935 whole entry, looked up): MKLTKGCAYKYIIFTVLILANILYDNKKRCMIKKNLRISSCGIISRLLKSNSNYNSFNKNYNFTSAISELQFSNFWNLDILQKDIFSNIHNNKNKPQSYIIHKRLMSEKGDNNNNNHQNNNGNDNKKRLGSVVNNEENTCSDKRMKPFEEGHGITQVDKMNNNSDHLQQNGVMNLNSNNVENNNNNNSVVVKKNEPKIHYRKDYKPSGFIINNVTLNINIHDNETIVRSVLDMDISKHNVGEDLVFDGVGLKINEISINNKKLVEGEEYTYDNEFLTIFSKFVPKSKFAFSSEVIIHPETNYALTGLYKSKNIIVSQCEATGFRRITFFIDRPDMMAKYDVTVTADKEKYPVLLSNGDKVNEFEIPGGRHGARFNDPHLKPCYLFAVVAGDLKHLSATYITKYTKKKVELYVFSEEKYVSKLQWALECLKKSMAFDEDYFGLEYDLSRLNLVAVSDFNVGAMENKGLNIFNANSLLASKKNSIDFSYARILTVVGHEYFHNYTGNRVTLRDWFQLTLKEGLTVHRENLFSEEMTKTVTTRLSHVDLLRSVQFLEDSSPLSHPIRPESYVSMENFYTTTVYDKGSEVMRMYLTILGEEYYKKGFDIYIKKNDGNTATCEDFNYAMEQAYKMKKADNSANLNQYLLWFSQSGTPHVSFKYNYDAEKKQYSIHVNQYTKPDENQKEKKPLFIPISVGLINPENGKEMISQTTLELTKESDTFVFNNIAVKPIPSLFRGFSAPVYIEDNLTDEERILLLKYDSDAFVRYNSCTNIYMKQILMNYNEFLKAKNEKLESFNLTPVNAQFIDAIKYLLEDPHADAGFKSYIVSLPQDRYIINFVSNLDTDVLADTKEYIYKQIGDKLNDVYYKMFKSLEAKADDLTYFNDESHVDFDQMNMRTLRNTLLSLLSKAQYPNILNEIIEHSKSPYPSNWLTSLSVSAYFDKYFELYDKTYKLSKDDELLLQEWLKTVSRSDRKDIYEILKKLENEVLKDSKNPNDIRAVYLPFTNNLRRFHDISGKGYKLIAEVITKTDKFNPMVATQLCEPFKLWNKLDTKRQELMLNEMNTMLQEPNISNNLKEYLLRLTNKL

Structure (SMILES) | inhibition
N#Cc1sc2nc(-c3cccs3)cc(-c3ccccc3)c2c1N | 13.3% (inactive)
CCOC(=O)c1ccc(-n2c(C)nc3ccccc3c2=O)cc1 | 3.03% (inactive)
Cc1ccccc1NS(=O)(=O)c1cc(C(=O)N2CCCC2)ccc1C | 4.97% (inactive)
O=C(NCc1ccccc1)C1=C[C@H](c2coc3ccccc3c2=O)C[C@H](OCCCCO)O1 | 6.04% (inactive)
O=C(NC1CCCC1)C(c1ccccc1F)N(C(=O)c1ccco1)C1CCCC1 (centres undefined) | 25% (active)
COCCNC(=O)CN(C(=O)Cn1nnc2ccccc21)c1ccccc1 | 6.84% (inactive)
O=C1c2oc3ccccc3c(=O)c2C(c2cccs2)N1CCCN1CCOCC1 (centres undefined) | 16.3% (inactive)
Cc1c(N2C(=O)/C(=C/c3ccccc3)SC2=S)c(=O)n(-c2ccccc2)n1C | 13.6% (inactive)
COc1ccccc1NC(=O)c1ccc(-n2cncn2)nc1 | 18.8% (inactive)
CN1CCN(c2oc(/C=C/c3ccccc3)nc2C#N)CC1 | 16.3% (inactive)
COC(=O)CC[C@@H](C(=O)O)N1C(=O)c2ccccc2C1=O | 1.27% (inactive)
CCOC(=O)c1cccc(Nc2ncnc3ccccc23)c1 | 6.34% (inactive)
CCOC(=O)c1ccccc1NC(=O)Cn1c(-c2nonc2N)nc2ccccc21 | -0.93% (inactive)
O=C(COc1ncnc2ccccc12)N1CCN(S(=O)(=O)c2ccc(Cl)cc2)CC1 | -2.49% (inactive)
COc1ccc(-c2cc(-c3cccnc3)c(C#N)c(N)n2)cc1 | 11.1% (inactive)
CCCC1=[N+](CC(=O)c2ccccc2)CCn2c(C)ccc21 | 8.08% (inactive)
CN(C)c1ccc(CNn2cnnc2SCc2ccccc2F)cc1 | 3.42% (inactive)
COc1ccc(C(=O)NNC(=O)CCC(=O)Nc2cc(C)on2)cc1 | 6.61% (inactive)
CCOc1c(Cl)cnn(-c2ccc(C)cc2)c1=O | -0.82% (inactive)
COc1ccccc1-c1c(NC(=O)c2ccco2)n(C)c2ccccc2c1=O | 5.76% (inactive)
COCc1nnc(NC(=O)c2sc3ccccc3c2Cl)s1 | 17.9% (inactive)
CCOc1cccc(Nc2cc3n(c(=O)n2)CCc2cc(OC)c(OC)cc2-3)c1 | 12.6% (inactive)
O=S(=O)(c1ccc(F)cc1)N1CCN=C1SCc1cccnc1 | 0.03% (inactive)
O=C(/C=C/c1cccc(Br)c1)N1CCN(c2ccccn2)CC1 | 12.4% (inactive)

Structure (SMILES) | inhibition
O=C(O)c1cccc2c1C(=O)c1ccccc1C2=O | 15.9% (inactive)
COc1ccc(S(=O)(=O)N(C)C)cc1NCC(=O)Nc1ccc(Br)cc1F | 7.15% (inactive)
CC(=O)Nc1ccc(S(=O)(=O)NNC2=NS(=O)(=O)c3ccccc32)cc1 | 5.01% (inactive)
C=CCn1c(SCC(=O)/C(C#N)=C(\C)N)nc2sc(CC)cc2c1=O | 5.1% (inactive)
COc1ccccc1NC(=S)N1CCCC1 | 8.78% (inactive)
Cc1cccc(NC(=O)NCc2ccc3c(c2)OCO3)c1C | -4.45% (inactive)
Cc1ccc(S(=O)(=O)Nc2nc(C)c(C(=O)Nc3ccccc3)s2)cc1 | 4.37% (inactive)
O=C(c1ccco1)N1CCN(C(c2ccccc2Cl)c2nnnn2Cc2ccco2)CC1 (centres undefined) | 2.33% (inactive)
N=C1/C(=C\c2ccc(-c3cc(Cl)cc(Cl)c3)o2)C(=O)N=C2SC=C(c3ccccc3)N12 | -3.79% (inactive)
Cc1cnc(NC(=O)CSc2nnc(-c3ccncc3)n2C2CCCCC2)s1 | 4.18% (inactive)
CCCCN(C)Cc1c(O)ccc2c(-c3ccccc3)cc(=O)oc12 | 3.86% (inactive)
CC1(C)CC(=O)C2=C(C1)Nc1cc(C(=O)c3ccccc3)ccc1NC2c1ccccn1 (centres undefined) | 18.1% (inactive)
Fc1ccc2c(c1)C1C=CCC1C(c1cc3c(cc1Br)OCO3)N2 (centres undefined) | 5.12% (inactive)
CCCn1cc(S(=O)(=O)CC(=O)N2CCc3ccccc32)c2ccccc21 | -2.1% (inactive)
CCOc1ccc(N(C(=O)c2ccccc2Cl)C2=NC(C)(C)CS2)cc1 | 5.11% (inactive)
O=C(CCc1nnc(Cc2c[nH]c3ccccc23)o1)NC(C1CC1)C1CC1 | 1.78% (inactive)
CCCCN(CC)C(=O)c1cc2cc3ccc(OC)cc3nc2o1 | 13.7% (inactive)
COc1ccc(/C=C2\SC(=O)N(CCC(=O)Nc3ccccc3)C2=O)cc1OC | 7.25% (inactive)
COCC(=O)Nc1cc(C(=O)NCCc2ccccc2)ccc1Cl | -6.24% (inactive)
Cc1ccc(NC(=O)Nc2sc(=S)n(C)c2C)cc1 | -0.53% (inactive)
Cc1ccc(N2C(=O)CC(Sc3nc(-c4ccccc4)c4cc(Cl)ccc4n3)C2=O)c(C)c1 (centres undefined) | 8.91% (inactive)
O=C(O)Cc1c(-c2ccccc2)c2cc(Br)ccc2[nH]c1=O | 22.3% (inactive)
Cc1nnc2n1NC(c1ccc(Cl)cc1)C(C(=O)N(C)C1CCCCC1)S2 (centres undefined) | 14.7% (inactive)
O=C(Nn1cc(C(=O)Nc2ccc(F)cc2F)c2ccccc2c1=O)c1cnccn1 | 5.45% (inactive)

Structure (SMILES) | inhibition
O=c1[nH]c2ccc(NC(=S)NCc3ccccc3)cc2[nH]1 | -4.38% (inactive)
CC1CCN(C(=O)C2CCN(S(=O)(=O)c3cc(Cl)ccc3Cl)CC2)CC1 | 0.81% (inactive)
COC(=O)c1cc(Br)c(N)cc1OC | -6.6% (inactive)
O=Cc1ccc(-c2ccc(C(=O)O)cc2)o1 | 7.72% (inactive)
Cc1oc2c(CN3CCCC3)c(O)ccc2c(=O)c1-c1ccccc1 | 9.3% (inactive)
O=C(O)c1ccc(-c2ncc[nH]2)cc1 | 2.64% (inactive)
O=c1cc(-c2ccccc2)c2cc(Cl)c(O)c(CN3CCOCC3)c2o1 | 5.98% (inactive)
CCOC(=O)C1=C(O)/C(=C/c2ccc(OCC(=O)O)c(OC)c2)SC1=Nc1ccc(OCC)cc1 | 13.2% (inactive)
CCSc1ncc(Cl)c(C(=O)Nc2ccccc2)n1 | 2.17% (inactive)
C=CCOc1ccc2ccccc2c1CNc1ncn[nH]1 | 0.63% (inactive)
COC(=O)N/N=C(\C)c1ccc(-n2ccnc2)cc1 | -0.5% (inactive)
Cc1ccc(-n2c(=O)cc(N3CCc4ccccc4C3)[nH]c2=O)cc1 | 3.06% (inactive)
CCOc1cc(/C=N\NC(=O)c2ccc(C)nc2)cc([N+](=O)[O-])c1O | 19.1% (inactive)
CCCCN1CNC(=S)N(CCc2ccccc2)C1 | 2.11% (inactive)
Cc1onc(-c2c(Cl)cccc2Cl)c1COC(=O)c1ccc(Cl)cc1 | 0.11% (inactive)
O=c1cc2oc3cc(O)c(O)cc3c(-c3ccccc3O)c-2cc1O | 13.8% (inactive)
COc1cc(NS(=O)(=O)c2ccc(NC(=S)NC(=O)C(C)(C)C)cc2)nc(OC)n1 | 4.8% (inactive)
Cc1cccc(NC(=O)N2CCC(c3nc4ccccc4o3)CC2)c1 | 10% (inactive)
CCOc1ccc(NC(=O)CN(C)C(=O)C2CCCC2)cc1OCC | 8.15% (inactive)
COC(=O)/C=C/c1ccsc1NC(C)=O | 7.35% (inactive)
CCc1cc2c(CN3CCN(CCO)CC3)cc(=O)oc2cc1O | 11.5% (inactive)
N=c1sccn1CC(=O)Nc1ccc(S(=O)(=O)N2CCOCC2)cc1 | -2.17% (inactive)
O=C(CC(Cc1ccccc1)c1ccco1)NC1CCCCC1 (centres undefined) | 3.48% (inactive)
CC1=C(C(=O)Nc2ccccn2)C(c2cn(C)nc2C)C2=C(CCCC2=O)N1 (centres undefined) | 9.42% (inactive)

Structure (SMILES) | inhibition
CC(C)CCOCC(=O)Oc1ccccc1C(=O)O | -2.22% (inactive)
Cc1ccc2c(c1)c1nnc(SCC(=O)N3CCN(c4ccc(F)cc4)CC3)nc1n2CC(=O)O | 2.3% (inactive)
CC(C)C[C@H](NC(=O)c1nc[nH]c1C(=O)NC1CCN(C(=O)OC(C)(C)C)CC1)C(=O)OCc1ccccc1 | -9.66% (inactive)
CCOc1ccccc1N(CC(=O)NCCOC)C(=O)CCC(=O)Nc1ccccn1 | -5.17% (inactive)
C#CCOCCOCCOCCNc1nc(N2CCOCC2)nc(N2CCN(C(=O)[C@H]([C@@H](C)CC)n3cc(CCCCN)nn3)CC2)n1 | 0.08% (inactive)
CCn1c(NC(=O)c2ccccc2)c(-c2cccs2)c(=O)c2ccccc21 | 7.57% (inactive)
O=C(CSc1nnc(Nc2ccccc2)s1)NCCN1C(=O)CSC1=O | 0.85% (inactive)
CC(C(=O)NC1=NCCS1)N1C(=O)c2ccccc2C1=O (centres undefined) | 22.3% (inactive)
CCc1nnc(NC(=O)c2ccc3ccccc3n2)s1 | 18.2% (inactive)
CC(C)C(=O)NCCc1nc2ccccc2n1CCCOc1ccc(Cl)cc1 | 10.4% (inactive)
CCCn1nc(C(=O)NCc2ccc3c(c2)OCO3)c2ccccc2c1=O | 9.46% (inactive)
CCCCCCn1c(N2CCC(C(N)=O)CC2)nc2c1c(=O)[nH]c(=O)n2C | -0.78% (inactive)
O=C(NCc1ccccc1)c1onc(CSc2ccccn2)c1C(=O)NCc1ccccc1 | 4.51% (inactive)
CCc1nnc(NS(=O)(=O)c2ccc(NC(=S)NC(=O)c3ccccc3)cc2)s1 | 13.4% (inactive)
CC(C)CCNC(=O)NC(=O)COC(=O)C1=COCCO1 | -7.85% (inactive)
CCOC(Cn1c(SCc2cc(C(C)=O)ccc2OC)nc2ccccc2c1=O)OCC | 2.96% (inactive)
CN1CCN(Cc2c(O)c(Cl)cc3c(-c4ccccc4)cc(=O)oc23)CC1 | 19.7% (inactive)
Cc1c(O)ccc2c3c(c(=O)oc12)CCCC3 | 20.9% (inactive)
NC(=O)Cn1nc([N+](=O)[O-])nc1Oc1ccccc1C(=O)N1CCOCC1 | 3.73% (inactive)
CCN(C1=NS(=O)(=O)c2ccccc21)N(CC)S(=O)(=O)c1ccc(C)cc1 | -4.7% (inactive)
CCOc1cc(N2CCOCC2)c(OCC)cc1NC(=O)C(NC(=O)c1ccco1)C(C)C (centres undefined) | 8.28% (inactive)
COc1cc(/C=N/Nc2nc3ccccc3s2)cc([N+](=O)[O-])c1O | 32.1% (inactive)
